In PubChem BioAssay (NCI):
This is part of a sample that, as a whole, favours compounds with a hit. Of some 83,000 tested, about 20% had one in any assay.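 Testing used 96-well plates and a 48-hour single-concentration exposure. Example: -40 means 40% of the starting cells died.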

Assays:
Test in all cases: NCI-60 one-dose screen, 48 h (100 = growth as untreated, 0 = no growth, -100 = all killed)
Conditions in all cases: 10 µM unless noted; active means growth percent below 10; inactive means the rest
[1] = test system: NCI-H23 lung
[2] = test system: NCI-H226 lung
[3] = test system: NCI-H322M lung
[4] = test system: HOP-62 NSCLC
[5] = test system: NCI-H460 lung
[6] = test system: HOP-92 NSCLC
[7] = test system: NCI-H522 lung
[8] = test system: A549/ATCC NSCLC
[9] = test system: 786-0 renal
[10] = test system: COLO 205 colon
[11] = test system: DU-145 prostate
[12] = test system: K-562 leukemia
[13] = test system: MALME-3M melanoma
[14] = test system: MDA-MB-231 breast
[15] = test system: RXF 393 renal
[16] = test system: SF-268 CNS
[17] = test system: SF-295 CNS
[18] = test system: SF-539 CNS
[19] = test system: UACC-257 melanoma
[20] = test system: M14 melanoma

Measured: growth

CS(=O)CC(=N\O)/C(CS(C)=O)=N\O (stereo not given)
inactive: [1] 106% | [2] 110% | [3] 98% | [4] 102% | [5] 111% | [6] 105% | [7] 96% | [8] 97.4% | [9] 99.2% | [10] 106% | [11] 102% | [12] 106% | [13] 97.5% | [14] 101% | [15] 114% | [16] 98.5% | [17] 101% | [18] 101% | [19] 96.3% | [20] 96.3%

O=Cc1ccc(Cl)c(Cl)c1
inactive: [1] 99.1% | [2] 98.1% | [3] 106% | [4] 97% | [5] 107% | [6] 68.5% | [7] 96.5% | [8] 102% | [9] 109% | [10] 104% | [11] 94.8% | [12] 104% | [13] 98.7% | [14] 116% | [15] 94.3% | [16] 101% | [17] 119% | [18] 117% | [19] 96.4% | [20] 102%

O=[n+]1ccn([O-])c2ccccc21
inactive: [1] 96% | [2] 89.8% | [3] 104% | [4] 95% | [5] 102% | [6] 78.6% | [7] 118% | [8] 113% | [9] 103% | [10] 100% | [11] 105% | [12] 109% | [13] 98.3% | [14] 94.6% | [15] 89.5% | [16] 95.8% | [17] 107% | [18] 99.1% | [19] 133% | [20] 96.7%

O=C(Nc1ccc([N+](=O)[O-])cc1)C(=O)Nc1ccc([N+](=O)[O-])cc1
inactive: [1] 100% | [2] 96.9% | [3] 101% | [4] 81% | [5] 103% | [6] 95.4% | [7] 77.3% | [8] 67.7% | [9] 110% | [10] 101% | [11] 110% | [12] 106% | [13] 105% | [14] 98.1% | [15] 109% | [16] 100% | [17] 102% | [19] 77.7% | [20] 104%

CCOC(=O)C(C#N)=C1CCN(C)CC1
inactive: [1] 94.3% | [2] 111% | [3] 107% | [4] 104% | [5] 111% | [6] 97.9% | [7] 105% | [8] 101% | [9] 110% | [10] 108% | [11] 123% | [12] 116% | [13] 124% | [14] 119% | [15] 115% | [16] 102% | [17] 103% | [18] 105% | [19] 93.9% | [20] 105%

COC(=O)c1ccccc1C(=O)c1c(C)cc(C)cc1C
inactive: [1] 94.7% | [2] 89.5% | [3] 101% | [4] 95.1% | [5] 105% | [6] 107% | [7] 87.5% | [8] 84.4% | [9] 104% | [10] 104% | [11] 104% | [12] 96.7% | [13] 99.1% | [14] 97.4% | [15] 111% | [16] 102% | [17] 102% | [19] 99.6% | [20] 108%

Cn1c(=O)c2[nH]c(CC(=O)O)nc2n(C)c1=O
inactive: [1] 100% | [2] 90.9% | [3] 99.6% | [4] 97.2% | [5] 110% | [6] 113% | [7] 86.4% | [8] 91.4% | [9] 106% | [10] 109% | [11] 108% | [12] 105% | [13] 99.4% | [14] 100% | [15] 104% | [16] 101% | [17] 101% | [19] 96.9% | [20] 104%

CSc1nsc(N)n1
inactive: [1] 97.9% | [2] 103% | [3] 87.9% | [4] 90% | [5] 97.3% | [6] 95.6% | [7] 90.3% | [8] 92% | [9] 106% | [10] 99.4% | [11] 115% | [12] 113% | [13] 93.5% | [14] 95.9% | [15] 108% | [16] 104% | [17] 101% | [19] 99.9% | [20] 97.6%

NC(=S)N/N=C/c1ccc(OC(=O)COc2ccc(Cl)cc2)cn1
inactive: [1] 33.5% | [2] 93.5% | [3] 42.5% | [4] 53% | [5] 69.7% | [6] 66.9% | [7] 43.3% | [8] 107% | [9] 32.5% | [10] 84.7% | [11] 29.3% | [12] 44.1% | [13] 45.5% | [14] 66.6% | [15] 67% | [16] 27.8% | [17] 99.2% | [19] 78.1% | [20] 17.9%
